CYP2C9 inhib: blocks human cytochrome P450 2C9; inhibition, % at 5 µM; AID 777; 96,000 tested, 20% active; P11712; CYP2C9 Supersomes, luciferin-H conversion, luminescence;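 active means blocking of liver enzyme CYP2C9 beyond about 50% at 5 µM, limit read from the data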
CYP2C9 activ: increases human cytochrome P450 2C9 activity | recombinant CYP2C9, luciferin-H conversion, luminescence; hits give high values; factor 1 = untreated enzyme, 0 = blocked | AID 1024 | 96,000 tested, 1.4% active | activation factor at 5 µM;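 active means activation factor of 2 or more for CYP2C9 at a 5 µM dose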;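 further: 0 = sulfaphenazole-blocked wells and 1 = vehicle-only wells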
CYP2C19 inhib: human CYP2C19 inhibition; 96,000 tested, 21% active; inhibition, % at 5 µM; P33261; CYP2C19 Supersomes, luciferin-H EGE luminescence, 30 min;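 active means CYP2C19 inhibition above a set limit at 5 µM in the primary screen, cut at about 50% in these data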;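 further: plate controls were negative control wells for no effect and 2.5 mM tranylcypromine positive control for full effect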
sEH inh: inhibitors of human soluble epoxide hydrolase; P34913; recombinant human sEH enzymatic activity assay; inhibition, % at 2 µM; 91,000 tested, 0.34% active; AID 707; in the data active means inhibition above about 80%
Target sequence (P34913 whole entry, looked up): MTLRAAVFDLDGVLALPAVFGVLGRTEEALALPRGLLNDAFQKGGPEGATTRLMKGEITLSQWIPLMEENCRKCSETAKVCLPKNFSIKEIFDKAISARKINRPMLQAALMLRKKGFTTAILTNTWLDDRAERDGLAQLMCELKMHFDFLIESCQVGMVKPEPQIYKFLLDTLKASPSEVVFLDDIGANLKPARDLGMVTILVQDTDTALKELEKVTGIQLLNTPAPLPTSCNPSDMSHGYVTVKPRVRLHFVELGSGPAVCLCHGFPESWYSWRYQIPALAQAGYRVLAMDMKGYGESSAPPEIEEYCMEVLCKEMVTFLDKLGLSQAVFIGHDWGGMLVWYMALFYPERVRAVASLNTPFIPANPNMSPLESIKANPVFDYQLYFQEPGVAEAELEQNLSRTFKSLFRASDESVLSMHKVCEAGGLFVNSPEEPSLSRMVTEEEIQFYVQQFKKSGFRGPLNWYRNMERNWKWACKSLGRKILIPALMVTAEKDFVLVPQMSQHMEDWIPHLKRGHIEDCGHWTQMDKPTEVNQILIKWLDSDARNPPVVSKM
CYP2C19 activ: increases human CYP2C19 enzyme activity; activation factor at 5 µM; AID 1025; recombinant CYP2C19, luciferin-H EGE luminescence; hits give high values; 0 = fully inhibited enzyme, 1 = untreated enzyme; 96,000 tested, under 10 active; P33261;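 active means activation factor of at least 2 at 5 µM in the primary screen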;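 further: 0 = wells with 2.5 mM tranylcypromine and 1 = vehicle-only wells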
sEH act: increases human soluble epoxide hydrolase activity; AID 717; 91,000 tested, 0.04% active; P34913; purified human sEH enzymatic activity, activator screen; activation, % at 2 µM; in the data active means activation above about 37%
* hit, by the source's call; nt = not tested or not shown. Hits are enriched below; roughly 27% of the tested compounds scored in any of these assays.

SMILES	CYP2C9 inhib	CYP2C9 activ	CYP2C19 inhib	sEH inh	CYP2C19 activ	sEH act
Cn1c(=O)c2c(nc(NCCCN3CCOCC3)n2Cc2ccc(Cl)c(Cl)c2)n(C)c1=O	nt	nt	nt	1.0	nt	-2.6
O=C(CSCc1nc2ccccc2[nH]1)Nc1ccc2ccccc2c1	58.3*	0.4	32.2	-1.9	0.7	0.1
Cc1cccc(NC(=O)Cc2cccs2)n1	-4.3	1	12.0	22.6	0.9	-24.1
COc1ccc(-c2csc(C3=C(O)CN(Cc4ccc(Cl)cc4)C3=N)n2)cc1OC	89.4*	0.1	42.9	8.2	0.6	-6.5
Cc1ccc(S(=O)(=O)N2CCCCC2)cc1C(=O)Nc1ccc2cn[nH]c2c1	63.9*	0.4	30.6	-10.0	0.7	10.1
COc1ccc(CCNc2oc(-c3ccccc3OC)nc2C#N)cc1OC	72.4*	0.3	98.2*	-12.5	0	12.6
Cc1onc(-c2ccccc2Cl)c1C(=O)Nc1nnc(-c2cccc([N+](=O)[O-])c2)s1	20.1	0.8	-7.2	-7.3	1.1	6.2
Cc1ccc(CN(c2ccc(C(=O)Nc3cccnc3)cc2)S(C)(=O)=O)cc1	73.8*	0.3	90.6*	1.1	0.1	1.1
CCOc1ccc(C2OC(=O)Cc3cc(OC)c(OC)cc32)cc1 (stereo not drawn)	26.4	0.7	35.1	2.4	0.6	0.7
CCCc1cc(C(=O)Nc2c(C)n(C)n(-c3ccccc3)c2=O)no1	22.0	0.8	10.2	4.5	0.9	-7.0
COC(=O)c1ccc(C(=O)OC)c(NC(=O)N2c3ccccc3Sc3ccccc32)c1	50.6*	0.5	12.4	19.6	0.9	-21.2
COc1ccc(C2(O)CCN(CC(=O)Nc3nccs3)CC2)c(OC)c1	14.1	0.9	42.3	-12.5	0.6	10.2
CCOC(=O)N1CCN(C(=O)CSCC(=O)Nc2nc(-c3ccc(C)cc3)cs2)CC1	29.8	0.7	-20.4	8.6	1.2	-6.5
Cn1/c(=N/N=C/c2ccc([N+](=O)[O-])cc2)sc2ccccc21	-18.7	1.2	15.0	-2.1	0.8	0.9
CCOc1ccc(-c2cc(C(=O)N3CCN(C)CC3)c3ccccc3n2)cc1	22.4	0.8	-3.8	nt	1	nt
CC1Cc2ccccc2N1S(=O)(=O)c1cccc(C(=O)c2nccn2C)c1 (stereo not drawn)	44.4	0.6	36.2	nt	0.6	nt
Cc1onc(-c2ccccc2)c1C(=O)NCCc1c[nH]c2ccccc12	56.4*	0.4	58.6*	2.8	0.4	-1.3
O=C(CN1C(=O)c2ccccc2C1=O)Nc1ccccc1C(=O)N1CCCC1	-4.1	1	4.8	0.6	1	-0.5
CCOC(=O)c1ccccc1NC(=O)CSc1nnc(C(C)C)n1CC	nt	nt	nt	-2.2	nt	2.8
COc1ccc(N=c2sc3ccccc3n2C)cc1	28.7	0.7	51.3*	-8.3	0.5	11.6
COc1cc2c(cc1OC)C(c1cccnc1)CC(=O)N2 (stereo not drawn)	6.6	0.9	-4.1	-10.0	1	8.9
COC(C(=O)Nc1cccc(F)c1)c1ccccc1 (stereo not drawn)	23.2	0.8	50.3*	nt	0.5	nt
COc1ccc(OCc2cccc(C(=O)O)c2)cc1	97.1*	0	98.5*	nt	0	nt
CC[C@@H](C)[C@H](NC(=O)C1CCN(C(=O)[C@@H](NS(=O)(=O)c2ccc(C)cc2)C(C)C)CC1)C(=O)O	-1.3	1	16.1	6.5	0.8	-8.2
CCOC(=O)C1(S(=O)(=O)c2ccccc2)CCN(Cc2ccc(Cl)cc2)CC1	30.2	0.7	45.9	9.1	0.5	-9.2
SMILES	CYP2C9 inhib	CYP2C9 activ	CYP2C19 inhib	sEH inh	CYP2C19 activ	sEH act
Cn1c(=O)c2c(nc(Br)n2Cc2ccccc2Cl)n(C)c1=O	44.4	0.6	76.6*	3.0	0.2	-4.9
O=C(c1cccs1)N(Cc1ccco1)Cc1cc2ccccc2[nH]c1=O	67.3*	0.3	74.8*	nt	0.3	nt
CC(C)(C)NC(NC(=O)Cc1ccccc1)C(Cl)(Cl)Cl (stereo not drawn)	5.4	0.9	69.8*	5.8	0.3	-7.7
COc1cccc(NC(=O)c2ccn(C)n2)c1	nt	nt	nt	-14.7	nt	17.6
CCOC(=O)c1c(CSC(=N)N)n(-c2ccc(C)cc2)c2cc(Br)c(OC(C)=O)cc12	65.2*	0.3	35.7	9.1	0.6	-3.7
Cc1ccccc1NC(=O)C1CC(=O)N(c2ccc3c4c(cccc24)CC3)C1 (stereo not drawn)	55.1*	0.4	9.6	6.9	0.9	-4.8
O=C(Nc1ccccc1)c1cnc2n(c1=O)CCS2	34.6	0.7	6.7	-15.6	0.9	14.6
COC(=O)[C@H](CCSC)NC(=O)N1CCC(C)CC1	96.1*	0	97.0*	-3.9	0	6.3
c1ccc(-n2ncc3c(NCc4ccccn4)ncnc32)cc1	69.7*	0.3	42.1	5.1	0.6	-0.2
COc1ccc(OC)c(C2CC(=O)NC(SC)=C2C#N)c1 (stereo not drawn)	63.8*	0.4	48.4	-7.0	0.5	8.8
O=C(O)c1ccc(CSc2nnc(-c3ccncc3)n2CC2CCCO2)cc1 (stereo not drawn)	30.7	0.7	27.0	-0.2	0.7	-0.9
CCOC(=O)C1CCN(C(c2cc3ccc(C)c(C)c3[nH]c2=O)c2nnnn2C2CCCCC2)CC1 (stereo not drawn)	89.7*	0.1	80.1*	-7.8	0.2	7.4
COC(Cn1c(C)c(C(C)=O)c(C(C)=O)c1C)OC	-15.7	1.2	-7.2	6.0	1.1	-4.3
S=c1[nH]nc(C2COc3ccccc3O2)o1 (stereo not drawn)	49.8	0.5	6.5	8.4	0.9	-9.5
CN(c1ccccc1)S(=O)(=O)c1cc(C(=O)N2CCN(c3ccccn3)CC2)ccc1Cl	99.4*	0	73.1*	-6.6	0.3	8.1
C=CCN1C(=O)CC(C(=O)NC)SC1=Nc1ccc(C(=O)OCC)cc1 (stereo not drawn)	25.2	0.7	11.1	17.9	0.9	-17.9
CC(CC1CC(C)(C)OC1=O)C(=O)Nc1nncs1 (stereo not drawn)	-7.0	1.1	18.4	2.0	0.8	-1.5
Cc1ccc2c(Cl)cc(Cl)c(OCC(=O)Nc3cc(C)on3)c2n1	-89.2	1.9	50.1*	-15.5	0.5	18.9
COc1cccc(C2N(c3cccc(Cl)c3)C(=O)C3CCCN32)c1 (stereo not drawn)	88.4*	0.1	69.7*	-9.6	0.3	7.9
COC(=O)c1coc(-c2ccc(OC)cc2)c1C(=O)OC	19.4	0.8	62.7*	6.5	0.4	-7.4
COc1ccc(CC(=O)Nc2cc(C)ccn2)cc1	34.8	0.7	84.6*	-3.5	0.2	3.3
O=C(NCc1ccco1)c1csc2c1CCCCC2	-316.8	4.2*	43.0	nt	0.6	nt
Cc1cc(C)cc(NC(=O)NC2CCN(CC(=O)Nc3c(C)cc(C)cc3C)CC2)c1	nt	nt	nt	76.9	nt	-76.0
O=C(O)c1cc(S(=O)(=O)N2CCOCC2)ccc1N1CCOCC1	-20.9	1.2	-5.2	-12.9	1.1	15.9
C=CCn1cc(C(=O)NCC2CCCO2)c(=O)c2cc(S(=O)(=O)N3CCCCCC3)ccc21 (stereo not drawn)	54.9*	0.5	6.6	-14.3	0.9	16.7
Cc1cc(F)ccc1S(=O)(=O)Nc1ccccc1C(=O)Nc1ccc2[nH]c(=O)[nH]c2c1	80.7*	0.2	9.0	nt	0.9	nt
